Only some compounds are listed: those with a hit (about 32% of all), similar ones and a draw of the others.
CYP2C19 activ = increases human CYP2C19 enzyme activity; P33261; recombinant CYP2C19, luciferin-H EGE luminescence; hits give high values; 0 = fully inhibited enzyme, 1 = untreated enzyme; activation factor at 5 µM; 96,000 tested, under 10 active; AID 1025;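 active means activation factor of at least 2 at 5 µM in the primary screen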;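 further: 0 = wells with 2.5 mM tranylcypromine and 1 = vehicle-only wells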
PostGolgi yeast = growth inhibition of a yeast mutant, post-Golgi transport screen. post-Golgi transport phenotypic cell assay. inhibition, % at 10 µM. 98,000 tested, 0.9% active;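 further: yeast cells grown in 1536-well plates; yeast grown about 18 h at 30C before absorbance read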
CYP2C19 inhib = human CYP2C19 inhibition | P33261 | CYP2C19 Supersomes, luciferin-H EGE luminescence, 30 min | inhibition, % at 5 µM | 96,000 tested, 21% active | AID 778;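 active means CYP2C19 inhibition above a set limit at 5 µM in the primary screen, cut at about 50% in these data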;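 further: plate controls were negative control wells for no effect and 2.5 mM tranylcypromine positive control for full effect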
PostGolgi ctrl = growth of the yeast control strain, post-Golgi counter-screen. AID 738. efflux-deficient yeast background strain, growth absorbance A615, 16 h. inhibition, % at 10 µM. 98,000 tested, 5% active
CYP2C9 inhib = blocks human cytochrome P450 2C9. CYP2C9 Supersomes, luciferin-H conversion, luminescence. inhibition, % at 5 µM. 96,000 tested, 20% active. AID 777;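 active means blocking of liver enzyme CYP2C9 beyond about 50% at 5 µM, limit read from the data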
Target sequence (P11712 whole entry, looked up): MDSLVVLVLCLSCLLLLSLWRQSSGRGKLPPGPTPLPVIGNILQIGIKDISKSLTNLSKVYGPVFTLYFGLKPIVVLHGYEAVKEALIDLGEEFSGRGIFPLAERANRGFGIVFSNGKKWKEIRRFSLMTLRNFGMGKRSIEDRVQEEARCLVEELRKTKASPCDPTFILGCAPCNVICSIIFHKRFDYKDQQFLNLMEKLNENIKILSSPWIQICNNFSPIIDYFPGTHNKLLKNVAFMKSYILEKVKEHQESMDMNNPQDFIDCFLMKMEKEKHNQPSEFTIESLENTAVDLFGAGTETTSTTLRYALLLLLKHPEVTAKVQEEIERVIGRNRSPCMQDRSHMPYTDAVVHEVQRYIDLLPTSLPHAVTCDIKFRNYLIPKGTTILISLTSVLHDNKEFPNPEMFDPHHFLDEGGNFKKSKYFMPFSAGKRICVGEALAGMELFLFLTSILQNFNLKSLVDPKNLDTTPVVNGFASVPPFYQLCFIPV
CYP2C9 activ = CYP2C9 (human) activation; P11712; recombinant CYP2C9, luciferin-H conversion, luminescence; hits give high values; factor 1 = untreated enzyme, 0 = blocked; activation factor at 5 µM; 96,000 tested, 1.4% active;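 active means activation factor of 2 or more for CYP2C9 at a 5 µM dose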;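 further: 0 = sulfaphenazole-blocked wells and 1 = vehicle-only wells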
The depositor's hits bear a star; · = not tested or not shown. Unless noted, no stated cut-off is given here; in the data, active means inhibition above about 30%; inactive means the rest.

SMILES	CYP2C19 activ	PostGolgi yeast	CYP2C19 inhib	PostGolgi ctrl	CYP2C9 inhib	CYP2C9 activ
Cc1ccc(NC(=O)/C(=C\c2ccc3c(c2)OCO3)NC(=O)c2ccco2)cc1	0.9	-1.9	10.1	-3.1	83.8*	0.2
O=C(c1ccc2ccccc2c1)N1CCN(c2ccc([N+](=O)[O-])c(N3CCOCC3)c2)CC1	0.5	-2.4	46.1	19.9	65.3*	0.3
COc1ccc(N2CCN(C(=O)c3ccc(C(C)(C)C)cc3)CC2)cc1	0.8	12.2	20.3	24.2	40.8	0.6
C=CCn1c(SCC(=O)Nc2sccc2C#N)nc2sc(C)c(C)c2c1=O	1.1	3.5	-7.1	6.3	30.3	0.7
CCOC(=O)c1cnc2nc(NCc3ccc(OC)c(OC)c3)[nH]n2c1=O	·	6.2	·	29.3	·	·
Cc1ccc(Cl)c(NC(=S)N(CCCN2CCOCC2)Cc2ccco2)c1	0.9	-5.5	6.3	0.1	12.7	0.9
CN1C(=O)CC(C(=O)O)SC1=Nc1cccc(C(F)(F)F)c1 (stereo unspecified)	·	-3.9	·	-0.6	·	·
Brc1cc2c(cc1Cn1c(-c3cncs3)nc3ccccc31)OCO2	1	15.6	2.0	7.2	-7.6	1.1
COC(=O)CCC(=O)Nc1cccc(Br)c1	0.9	-2.2	11.9	7.6	2.5	1
CCOc1ccc(Nc2nc3c(c(=O)[nH]2)CCCC3)cc1	1.1	-3.3	-11.3	-3.7	-8.1	1.1
O=C(NCN1CCc2ccccc2C1)c1ccccc1	0.2	0.5	81.3*	-7.5	19.7	0.8
O=C(OCCCN1C(=O)c2ccccc2C1=O)c1ccco1	0.5	1.6	54.4*	5.1	61.6*	0.4
Cc1csc(NC(=O)c2ccoc2C)n1	0	4.8	100.0*	12.2	80.0*	0.2
CCc1c(C#N)c(SCCC(=O)Nc2ccc(F)cc2)nc2c1C(=O)CC(C)(C)C2	0	-12.0	97.6*	10.4	97.0*	0
COc1ccc2cc3cc(C(=O)Nc4ccccc4N4CCN(C)CC4)oc3nc2c1	0.4	4.5	61.2*	12.0	25.6	0.7
CCOC(=O)c1c(NC(=O)c2ccccc2Br)sc2c1CCc1ccccc1-2	0.9	-7.1	7.5	19.2	24.3	0.8
S=C(Nc1ccccc1)N1CCn2c1nc1ccccc12	1	5.6	4.9	38.0*	9.4	0.9
Cc1ccc(NC(=O)CCC(=O)O)cc1F	1.2	-1.3	-23.6	-1.8	-19.0	1.2
O=C(O)c1ccc(S(=O)(=O)N2CCCCCC2)cc1	1	10.1	-2.5	2.5	6.6	0.9
Cc1cccc(NC(=O)C(C)Oc2ccccc2C)n1 (stereo unspecified)	0.1	0.9	85.4*	4.9	61.1*	0.4
Cc1ccc(S(=O)(=O)N2CCCC2C(=O)NC2CCCCC2)cc1 (stereo unspecified)	0.2	9.2	77.0*	7.2	30.4	0.7
COc1ccc(OC)c2[nH]c(=O)c(CCNS(=O)(=O)c3ccc(Cl)cc3)cc12	0.6	-2.1	44.0	7.7	83.8*	0.2
CCn1c(CSc2nc3ccccc3s2)nc2ccccc21	0	-4.7	97.7*	10.8	-26.6	1.3
CCc1nnc(NC(=O)C(=O)NCCOC(=O)c2ccccc2)s1	0.8	-2.5	21.9	15.7	34.6	0.7
CCCCC1(C)OC(=O)C(=Cc2ccc(N(CC)CC)cc2)C(=O)O1 (stereo unspecified)	0.5	1.9	53.5*	11.6	4.4	1
SMILES	CYP2C19 activ	PostGolgi yeast	CYP2C19 inhib	PostGolgi ctrl	CYP2C9 inhib	CYP2C9 activ
CN(C)CCn1c(C(=O)Nc2ccccc2)cc2ccccc21	0.9	-5.9	11.6	-1.0	0.7	1
CN(C)C(=O)c1noc2cc([N+](=O)[O-])ccc12	1	-10.9	3.1	-6.5	-9.7	1.1
O=C(CSc1nccc2ccccc12)N1CCN(c2ccccn2)CC1	0.3	8.0	66.3*	16.7	-46.0	1.5
CCCCCCOc1ccc(N2C(=O)CC(N3CCC(C(=O)OCC)CC3)C2=O)cc1 (stereo unspecified)	0.8	-5.7	23.6	7.1	23.3	0.8
COc1ccc2cc(C)c3nnc(SCC(=O)Nc4nc(-c5ccccc5)cs4)n3c2c1	0.6	-0.5	39.6	6.8	45.4	0.5
Cc1c(C)c2ccc(OCc3ccc(C(=O)O)o3)c(C)c2oc1=O	1	2.6	1.4	10.8	20.6	0.8
O=C(CN1C(=O)C2C3c4ccccc4C(c4ccccc43)C2C1=O)N1CCOCC1 (stereo unspecified)	1	1.7	3.6	-3.0	-0.9	1

Assay outcomes as filed in PubChem BioAssay.
